# Measured values from PubChem BioAssay AID624483 (NMMLSC, 2012).
# Hit rate of the full screen: of about 360,000 compounds, about 11,000 (3.1%) were called active. Not shown: some 2% with an inconclusive outcome. Rule as the data show it: active = fluorescence intensity above about 16000; inconclusive = no clear call, values can overlap the other calls; inactive = below that. The list comes from a sample in which actives are over-represented; it also holds similar structures and randomly drawn compounds.
# Test: counter-screen for toxin protease inhibitors: compound fluorescence, primary screen, artefact control for toxin protease inhibitor project, biochemical, multiplex microsphere, HTS (AID 624483)
# Conditions: compound autofluorescence counterscreen, microsphere flow cytometry; stronger effect = higher value
row,SMILES,fluorescence intensity
1,N/C(=N\OC(=O)CCC1CCCCC1)c1ccccn1,16300 (active)
2,CCS(=O)(=O)c1ccc2oc(SCC(=O)N3c4ccccc4CC3C)nc2c1 (centres undefined),8960 (inactive)
3,O=c1cc(C(F)(F)F)[nH]c(=O)n1C1CCCCC1,24200 (active)
4,Fc1ccccc1OCCCCn1cncn1,5750 (inactive)
5,CC(OC(=O)CNC(=O)c1ccco1)C(=O)Nc1ccc(Cl)cn1 (centres undefined),4920 (inactive)
6,CC(=O)NC(c1ccccc1)c1nc(-c2cccc(C(C)C)c2)cs1 (centres undefined),3400 (inactive)
7,COC(=O)c1ccc(COC(=O)c2c(C)nn(Cc3ccccc3Cl)c2Cl)o1,10900 (inactive)
8,O=C(CSc1ccc(/C=N/NC(=O)c2cccc(F)c2)o1)Nc1ccccc1,8800 (inactive)
9,CCOC(=O)C1(CCc2ccccc2)CCN(Cc2ccco2)CC1,2080 (inactive)
10,CCCCNC(=O)CSc1nccn1Cc1ccccc1,8790 (inactive)
11,COC(=O)c1cnn2c(C(F)(F)F)cc(-c3ccco3)nc12,4440 (inactive)
12,Cn1c(NCc2cccnc2)nc2cc(-c3ccc(F)cc3)sc2c1=O,2810 (inactive)
13,Cc1ccccc1CSc1nnc(-c2cccnc2)n1N,2660 (inactive)
14,CN(c1cccc(NC(=O)Nc2ccc(Cl)cc2)c1)S(C)(=O)=O,16900 (active)
15,CCN1CCN(C2CCCCC2NS(=O)(=O)c2ccc(Cl)cc2)CC1 (centres undefined),5580 (inactive)
16,CCCCN(C=O)c1c(CC)nc2c(OCc3ccccc3C(=O)OC)cccn12,4040 (inactive)
17,Nc1ccccc1Sc1cc(Cl)nnc1Cl,3840 (inactive)
18,Cc1cc(Cl)nc(NC(=O)Nc2cccc(Cl)c2)n1,3440 (inactive)
19,Cn1c(=O)c(=O)n(C)c2cc(S(=O)(=O)NCCc3ccccc3)ccc21,21300 (active)
20,Cc1cc(N2CCN(S(=O)(=O)c3ccc(C)c(C)c3)CC2)c2ccccc2n1,23300 (active)

row,SMILES,fluorescence intensity
1,COc1cccc(CNc2nc(NCc3ccccc3OC)nc3ccsc23)c1,2990 (inactive)
2,Cc1[nH]c2ccccc2c1CCN(Cc1cccs1)C(=S)NC(C)(C)C,4220 (inactive)
3,Cc1cnc(NC(=O)C2CCCC2)s1,3280 (inactive)
4,NNC(=O)CSc1nnc(-c2ccccc2)n1-c1ccccc1,3710 (inactive)
5,COc1ccc(NC(=O)CSc2nnc(-c3cccs3)n2Cc2ccco2)cc1OC,10300 (inactive)
6,N=c1c2c3c(sc2ncn1CCCN1CCOCC1)CCCCC3,6250 (inactive)
7,Cc1ccccc1NC(=O)CSc1ccc2nnc(-c3ccccn3)n2n1,6840 (inactive)
8,Nc1cc(N)nc(SCc2ccc(Cl)cc2)n1,4250 (inactive)
9,CCCOc1ccc(F)cc1-c1cc(C(=O)NCc2ccc(F)cc2)[nH]n1,3970 (inactive)
10,O=C(Nc1cccc(C(=O)NC2CC2)c1)c1ccc(F)c(S(=O)(=O)N2CCOCC2)c1,6040 (inactive)
11,Nc1cccc(-c2cncc(N3CCN(Cc4ccccn4)CC3)n2)c1,3020 (inactive)
12,CCCCOc1ccc(-c2nnc(-c3ccco3)o2)cc1,21200 (active)
13,CC(=O)OCC(C)n1c(=O)c2ccccc2n1C(C)=O (centres undefined),6200 (inactive)
14,CCCCn1c(SCC(=O)NCCc2ccc(OC)c(OC)c2)nc2c1c(=O)n(C)c(=O)n2C,22600 (active)
15,CC(CC(=O)Nc1ccc(F)cc1F)S(=O)(=O)c1ccc2c(c1)NC(=O)CO2 (centres undefined),6050 (inactive)
16,CCOC(=O)c1ccc2c(c1)nc(SCC(=O)NC(C)C)n2CC,19400 (active)
17,Cc1nnsc1C(=O)Nc1cccc(Cl)c1C,4480 (inactive)
18,COc1ccccc1CNC(=O)C1CCN(S(C)(=O)=O)CC1,8350 (inactive)
19,CCn1c(=N)c(S(=O)(=O)c2ccc(F)cc2)cc2c(=O)n3ccccc3nc21,2990 (inactive)
20,O=S(=O)(NCc1cccnc1)c1ccc(Cl)nc1,2520 (inactive)

row,SMILES,fluorescence intensity
1,COc1ccc(S(=O)(=O)N2CCC(C(=O)N3CCc4ccccc4C3)CC2)cc1OC,18500 (active)
2,O=C(OCc1nc2ccccc2[nH]1)C1CCCCC1,2190 (inactive)
3,CCN(CC)C(=O)C1=C(C)N(Cc2ccc(C(C)(C)C)cc2)C(=O)C(CC(=O)NCc2cccc3ccccc23)C1 (centres undefined),3960 (inactive)
4,COc1cccc(C2/C(=C(/O)c3ccc(F)cc3)C(=O)C(=O)N2CCN(C)C)c1 (centres undefined),4550 (inactive)
5,CN(CCO)C(=O)c1nc[nH]c1C(=O)N(C)Cc1ccccc1,6070 (inactive)
6,COc1cccc(C(O)c2ncc(-c3ccc4ccccc4c3)[nH]2)c1 (centres undefined),4120 (inactive)
7,C[C@H](CO)N1C[C@H](C)[C@@H](CN(C)Cc2ccc(-c3ccccc3)cc2)Oc2ccc(NC(=O)Cn3cnnn3)cc2C1=O,3780 (inactive)
8,C[C@H](NC(=O)[C@@H]1CCCN1C(=O)[C@@H]1CCCN1C(=O)c1ccccc1)c1ccccc1,6120 (inactive)
9,O=S1(=O)CC(N2CCN(CCO)CC2)CN1C1CCCC1 (centres undefined),5290 (inactive)
10,O=C(O)CCC(=O)NCc1ccc(C(=O)O)cc1,3850 (inactive)
11,CC(=O)NC(c1ccccc1)c1nc(-c2ccccc2C)cs1 (centres undefined),3560 (inactive)
12,COc1ccc(-n2c(C)cc(C(=O)CSc3nnc(-c4cccs4)o3)c2C)cc1,18900 (active)
13,CC1(C(=O)NS(=O)(=O)c2cccs2)CCN1C(=O)Cc1ccc(-c2ccccc2)cc1 (centres undefined),3400 (inactive)
14,CN(C)C(CNC(=O)c1cccc(S(=O)(=O)N2CCc3ccccc3C2)c1)c1ccccc1 (centres undefined),4070 (inactive)
15,COc1cccc(-c2cnc3c(NC(C)=O)cc(-c4cc(F)ccc4OC)cn23)c1,2980 (inactive)
16,Cc1ccc(S(=O)(=O)N2CCN(C(=O)CCC(=O)NC3CCCc4ccccc43)CC2)cc1 (centres undefined),7770 (inactive)
17,O=C(CNS(=O)(=O)c1ccc(Br)s1)NCc1ccc2c(c1)OCO2,24800 (active)
18,CSCC(NS(=O)(=O)c1ccc(C)cc1)C(=O)O (centres undefined),4880 (inactive)
19,Cc1ccccc1S(=O)(=O)N1[C@@H](c2cccc(Cl)c2)C(C(=O)OC(C)(C)C)=CC[C@H]1c1ccc(Cl)cc1,4430 (inactive)
